We go through 8 molecules from PubChem BioAssay (NCATS).

Molecules are shown by their SMILES. Records with an inconclusive call do not appear. Calls of active or inactive are those of the source. Unless noted, the call rests on the fitted dose curve; in most records, active means well fitted curve in the direction sought with a large enough effect; inconclusive means small, poorly fitted or top-dose-only effect, or another doubt; inactive means no such curve, though single readings can be large; an effect the other way counts as inactive or inconclusive.

Assay [1] can be described thus: AP1 Signaling Pathway (AID 357; active means well fitted curve in either direction with a large enough effect, not every such curve was filed as active;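 further: ME-180 reporter cells stimulated with EGF at its EC50 level; on the % scale 0 is the no-effect control and ±100 the full control effect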). Particulars: ME-180 AP-1-bla reporter, EGF-induced, beta-lactamase ratio, 5 h; at 7.69 µM (top of the series) unless noted. Summed up:
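A ratiometric CCF4 readout (405 nm excitation; 460 and 530 nm emission) quantified AP-1-driven beta-lactamase in ME-180 cells after 5 h with compound and EC50 EGF; AC50 values were derived for activators and inhibitors.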

Assay [2] deals with Cytochrome P450 1A2 (Homo sapiens) (UniProt P05177). Kind of assay: p450-cyp1a2 (AID 410; calls by dose curve;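 further: -100% = full effect of reference inhibitor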). In outline:
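20nM CYP1A2, 100uM Luciferin-ME (=Km), 100mM KPO4; cpd 10 min RT; +NADPH regen, 60 min RT; stop/detect 20 min; luminescence. Normalized to furafylline 57 uM = full inhibition.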

A short description of assay [3]: Stat Signaling Pathway (AID 446; active means well fitted curve in either direction with a large enough effect, not every such curve was filed as active;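 further: ME-180 cervical cancer cells given 40 pM IL-6 alongside compound; SIE-controlled beta-lactamase reporter measured as 460/530 nm FRET emission ratio; on the % scale 0 is the no-effect control and ±100 the full control effect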). Particulars: ME-180 (cervical carcinoma) SIE beta-lactamase reporter, IL-6 stimulated, 5 h; at 7.69 µM (top of the series) unless noted. Summed up:
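Emission at 460 and 530 nm (excitation 405 nm) reports SIE-controlled beta-lactamase in ME-180 cells. Cells received compound with 40 pM IL-6 for 5 hrs at 37 C; data scaled between 300 pM IL-6 and 125 nM JAK-inhibitor controls.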

The target in assay [4] is Glucocorticoid receptor (Homo sapiens) (UniProt P04150). The experiment in a line: GR-GFP Redistribution (AID 450;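 active means compounds whose dose series gives a full or clear partial fitted curve of increased nuclear translocation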; further: potency means the concentration at half of the fitted maximal effect). Particulars: U2OS GR-GFP nuclear translocation, laser cytometry, 2 h.
Assay [5] shares this target. The experiment in a line: GR-EFC Redistribution (AID 451; calls by dose curve; further: potency means the concentration at half of the fitted maximal effect). The conditions noted are these: CHO-K1 GR-EFC translocation, beta-gal luminescence, 2 h. In outline:
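CHO-K1 cells expressing nuclear EA and GR-ED fragments of b-gal; compounds titrated up to 46 uM final, 2 h at 37 C. GR nuclear translocation read as complemented b-gal luminescence after 1 h RT detection.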

The target in assay [6] is 3',5'-cyclic-AMP phosphodiesterase 4B (Homo sapiens) (UniProt Q07343). The experiment in a line: qHTS Assay for Inhibitors of PDE-IV (AID 607; active means well fitted activation curve with a large enough effect in the main read-out, with a control signal flat, not every such curve was filed as active; further: % of control where 0% means no effect). In outline:
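The readout is membrane depolarisation from a cAMP-sensing CNG channel, detected with a potential dye at ex 535/em 590. Cells were HEK293-derived (endogenous PDE-IV) at 1000 cells/well, titrated up to 22.9 uM final.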
A general note: qHTS replaces the single test concentration by a dilution series.

The nature of assay [7]: qHTS Assay for Lipid Storage Modulators (AID 1519; calls by dose curve; on activity change, negative = inhibition: on the % scale 0 is the no-effect control and ±100 the full control effect). The conditions noted are these: Drosophila S3 cells, BODIPY lipid droplet/cell ratio, laser cytometry, cells loaded with oleic acid. Summed up:
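Cells seeded at 5,000 per well were treated with compounds over a concentration series and loaded with oleic acid (400 uM, as added). Lipid droplet fluorescence (488 nm excitation, 500-530 nm channel) was read by laser-scanning cytometry and normalized to 20 uM Triacsin C.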

In assay [8] the target is Ubiquitin carboxyl-terminal hydrolase 1 (Homo sapiens) (UniProt O94782). Kind of assay: Inhibitors of USP1/UAF1: Pilot qHTS (AID 504865).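 Further: rhodamine fluorescence freed from ubiquitin-rhodamine substrate followed over time; top concentration of the series differs between compounds; on the % scale 0 is the no-effect control and ±100 the full control effect; nearly all actives have a fitted effect of over 35% in size.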 In outline: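 USP1/UAF1 complex at 1 nM preincubated 15 min at room temperature with compound, then Ub-Rho substrate added at 150 nM final. Fluorescence (480/540 nm) read kinetically in 50 mM HEPES pH 7.8, 0.5 mM EDTA, 1 mM TCEP, 0.1 mg/ml BSA, 0.01% Tween-20.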

Assay [9] concerns the target Rap guanine nucleotide exchange factor 3 (Homo sapiens) (UniProt O95398). The experiment in a line: Confirmatory qHTS for antagonist of cAMP-regulated guanine nucleotide exchange factor 3 (EPAC1) (AID 1645880).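 Further: plate controls were DMSO only for no effect and full effect of the ATA control for full effect; nearly all actives have a fitted effect of over 55% in size.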 In outline: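 Released BODIPY-GDP fluoresces less than Rap1-bound BODIPY-GDP; the signal is followed at 480/540 nm at 5-min intervals over 30 min, after 5 min at room temperature. Reactions contain 100 nM EPAC1, 250 nM RAP1B-BODIPY-GDP and 50 uM GDP; results are normalized to ATA and DMSO.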

Assay [10] shares this target. The experiment in a line: Confirmatory qHTS for agonist of cAMP-regulated guanine nucleotide exchange factor 3 (EPAC1) (AID 1645881).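 Further: EPAC1 catalysed release of BODIPY-GDP from Rap1B seen as fluorescence loss; 100% = effect of cAMP agonist control; nearly all actives have a fitted effect of over 75% in size.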
Assay [11] addresses Rap guanine nucleotide exchange factor 4 (Homo sapiens) (UniProt Q8WZA2). Kind of assay: Confirmatory qHTS for agonist of cAMP-regulated guanine nucleotide exchange factor 4 (EPAC2) (AID 1645884).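 Further: nucleotide exchange releases bodipy-GDP from Rap1 and this lowers its fluorescence; on the % scale 0 is the no-effect control and ±100 the full control effect; nearly all actives have a fitted effect of over 65% in size.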
For assay [12] the target is unchanged. Kind of assay: Confirmatory qHTS for antagonist of cAMP-regulated guanine nucleotide exchange factor 4 (EPAC2) (AID 1645885). Further: nearly all actives have a fitted effect of over 25% in size. Further: potency means the concentration at half of the fitted maximal effect. On activity change, negative = inhibition: on the % scale 0 is the no-effect control and ±100 the full control effect.
Assay [13] addresses Cytochrome P450 3A4 (Homo sapiens) (UniProt P08684). Kind of assay: qHTS Assay for Activators of Cytochrome P450 3A4 (AID 885). Further: nearly all actives have a fitted effect of over 65% in size. In outline: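 Activators are scored by enhanced luminescence from CYP3A4 conversion of luciferin-PPXE (25uM, equal to KM) to luciferin, after 60 min at RT with an NADPH-regenerating system.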
Assay [14] in a line: Confirmation and Secondary Assay for Modulators of Hemoglobin Beta Chain Splicing at IVS2 654 locus (AID 910).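 Further: HeLa cells stably carrying EGFP split by mutant beta-globin IVS2-654 intron; % of control where 0% means no effect.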 In outline:
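HeLa cells stably expressing EGFP interrupted by β-globin IVS2-654 intron, seeded overnight in Opti-MEM/2% FCS, then treated 2 days at 37 °C. Restored splicing read as total peak GFP intensity per well by laser scanning cytometry (488 nm excitation, 500–520 nm emission); 500 nM antisense PNA as control.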

Assay [15] in a line: Confirmation and Secondary Assay for Modulators of Hemoglobin Beta Chain Splicing at IVS2 705 locus (AID 930).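 Further: HeLa cells stably expressing the EGFP-705 splicing reporter; GFP fluorescence per well restored by corrected splicing of the IVS2-705 intron in EGFP; % of control where 0% means no effect.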 Summed up:
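Secondary splice-site specificity test uses HeLa expressing CMV-driven EGFP interrupted by IVS2-705; cells were treated 2 days at 37C with 500 nM antisense PNA as positive control.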

For assay [16], the target named is Cytochrome P450 3A4 (Homo sapiens) (UniProt P08684). The experiment in a line: qHTS Assay for Inhibitors and Substrates of Cytochrome P450 3A4 (AID 884). Further: nearly all actives have a fitted effect of over 50% in size. Further: potency means the concentration at half of the fitted maximal effect. In outline: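 Luminescent readout of luciferin produced by CYP3A4 (20 nM) dealkylation of Luciferin-PPXE, 25 uM (its KM). NADPH-driven reaction ran 60 min at RT after 10 min compound preincubation; data scaled to 57 uM ketoconazole as 100% inhibition.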

Setting [17] is: measured here: cell count channel max response.
[18] abbreviates: measured here: lipid channel max response.

Ubiquitin carboxyl-terminal hydrolase 1 (Homo sapiens), sequence (O94782 whole entry, looked up): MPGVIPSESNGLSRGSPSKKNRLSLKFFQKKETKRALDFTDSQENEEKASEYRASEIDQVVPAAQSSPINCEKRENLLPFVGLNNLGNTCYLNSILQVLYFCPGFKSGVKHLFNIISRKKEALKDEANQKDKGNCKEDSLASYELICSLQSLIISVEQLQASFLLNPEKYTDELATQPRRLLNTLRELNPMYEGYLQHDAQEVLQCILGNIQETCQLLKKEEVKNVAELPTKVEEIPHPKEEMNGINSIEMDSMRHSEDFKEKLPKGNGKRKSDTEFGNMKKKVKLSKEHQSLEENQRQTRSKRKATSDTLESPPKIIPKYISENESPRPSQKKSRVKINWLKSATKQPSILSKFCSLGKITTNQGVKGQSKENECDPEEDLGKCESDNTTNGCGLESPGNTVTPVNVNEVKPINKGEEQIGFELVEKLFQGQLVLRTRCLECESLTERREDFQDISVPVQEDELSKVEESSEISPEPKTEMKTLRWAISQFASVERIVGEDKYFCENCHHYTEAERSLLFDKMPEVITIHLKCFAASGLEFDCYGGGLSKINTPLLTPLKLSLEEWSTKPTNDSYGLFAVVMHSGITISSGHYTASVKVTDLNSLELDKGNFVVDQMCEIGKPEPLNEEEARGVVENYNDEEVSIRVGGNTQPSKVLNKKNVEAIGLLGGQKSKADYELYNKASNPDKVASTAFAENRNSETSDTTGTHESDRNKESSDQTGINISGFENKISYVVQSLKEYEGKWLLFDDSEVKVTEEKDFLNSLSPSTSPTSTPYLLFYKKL
Rap guanine nucleotide exchange factor 3 (Homo sapiens), sequence (O95398 whole entry, looked up): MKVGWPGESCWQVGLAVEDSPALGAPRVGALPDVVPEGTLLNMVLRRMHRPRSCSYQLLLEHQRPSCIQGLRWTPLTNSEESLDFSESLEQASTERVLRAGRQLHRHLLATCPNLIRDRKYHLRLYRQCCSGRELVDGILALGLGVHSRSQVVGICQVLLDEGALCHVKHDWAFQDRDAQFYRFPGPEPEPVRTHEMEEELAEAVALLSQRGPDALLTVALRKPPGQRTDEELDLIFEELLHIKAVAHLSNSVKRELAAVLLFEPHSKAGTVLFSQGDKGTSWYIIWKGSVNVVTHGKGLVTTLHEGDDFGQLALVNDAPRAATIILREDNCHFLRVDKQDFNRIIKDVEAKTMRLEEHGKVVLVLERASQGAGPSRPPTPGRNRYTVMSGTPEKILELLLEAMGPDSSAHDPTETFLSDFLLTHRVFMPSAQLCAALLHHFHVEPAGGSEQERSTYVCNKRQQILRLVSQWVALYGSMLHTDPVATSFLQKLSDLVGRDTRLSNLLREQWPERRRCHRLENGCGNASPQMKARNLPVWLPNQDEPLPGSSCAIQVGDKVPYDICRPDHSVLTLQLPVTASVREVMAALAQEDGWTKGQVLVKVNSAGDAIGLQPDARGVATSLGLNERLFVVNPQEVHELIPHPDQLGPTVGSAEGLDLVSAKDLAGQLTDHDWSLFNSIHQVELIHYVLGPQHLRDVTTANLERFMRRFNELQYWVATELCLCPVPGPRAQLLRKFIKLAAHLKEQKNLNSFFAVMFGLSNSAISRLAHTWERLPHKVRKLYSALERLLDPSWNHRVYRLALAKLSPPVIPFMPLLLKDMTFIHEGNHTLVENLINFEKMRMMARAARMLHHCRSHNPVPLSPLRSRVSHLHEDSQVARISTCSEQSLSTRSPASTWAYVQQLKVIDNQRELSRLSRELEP
Glucocorticoid receptor (Homo sapiens), sequence (P04150 whole entry, looked up): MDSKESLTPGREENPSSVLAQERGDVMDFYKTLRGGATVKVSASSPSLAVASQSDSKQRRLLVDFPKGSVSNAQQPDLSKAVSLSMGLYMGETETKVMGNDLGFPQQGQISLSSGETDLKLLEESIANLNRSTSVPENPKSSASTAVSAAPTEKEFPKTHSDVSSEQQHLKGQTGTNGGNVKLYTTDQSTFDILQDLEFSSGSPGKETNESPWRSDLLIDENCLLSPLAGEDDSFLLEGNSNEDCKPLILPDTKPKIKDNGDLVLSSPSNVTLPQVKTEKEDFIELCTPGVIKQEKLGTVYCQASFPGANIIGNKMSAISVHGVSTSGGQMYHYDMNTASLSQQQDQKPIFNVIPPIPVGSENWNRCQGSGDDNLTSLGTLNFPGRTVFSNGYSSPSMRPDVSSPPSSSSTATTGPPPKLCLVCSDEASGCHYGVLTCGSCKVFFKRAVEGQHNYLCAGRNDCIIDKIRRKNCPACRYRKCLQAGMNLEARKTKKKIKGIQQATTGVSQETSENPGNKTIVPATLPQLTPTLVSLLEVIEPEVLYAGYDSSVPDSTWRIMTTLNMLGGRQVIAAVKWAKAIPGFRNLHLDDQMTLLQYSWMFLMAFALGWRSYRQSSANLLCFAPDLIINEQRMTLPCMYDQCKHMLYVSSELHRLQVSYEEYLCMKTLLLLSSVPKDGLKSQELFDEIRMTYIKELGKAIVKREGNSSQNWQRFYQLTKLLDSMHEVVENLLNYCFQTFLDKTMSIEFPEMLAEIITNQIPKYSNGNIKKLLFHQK
Rap guanine nucleotide exchange factor 4 (Homo sapiens), sequence (Q8WZA2 whole entry, looked up): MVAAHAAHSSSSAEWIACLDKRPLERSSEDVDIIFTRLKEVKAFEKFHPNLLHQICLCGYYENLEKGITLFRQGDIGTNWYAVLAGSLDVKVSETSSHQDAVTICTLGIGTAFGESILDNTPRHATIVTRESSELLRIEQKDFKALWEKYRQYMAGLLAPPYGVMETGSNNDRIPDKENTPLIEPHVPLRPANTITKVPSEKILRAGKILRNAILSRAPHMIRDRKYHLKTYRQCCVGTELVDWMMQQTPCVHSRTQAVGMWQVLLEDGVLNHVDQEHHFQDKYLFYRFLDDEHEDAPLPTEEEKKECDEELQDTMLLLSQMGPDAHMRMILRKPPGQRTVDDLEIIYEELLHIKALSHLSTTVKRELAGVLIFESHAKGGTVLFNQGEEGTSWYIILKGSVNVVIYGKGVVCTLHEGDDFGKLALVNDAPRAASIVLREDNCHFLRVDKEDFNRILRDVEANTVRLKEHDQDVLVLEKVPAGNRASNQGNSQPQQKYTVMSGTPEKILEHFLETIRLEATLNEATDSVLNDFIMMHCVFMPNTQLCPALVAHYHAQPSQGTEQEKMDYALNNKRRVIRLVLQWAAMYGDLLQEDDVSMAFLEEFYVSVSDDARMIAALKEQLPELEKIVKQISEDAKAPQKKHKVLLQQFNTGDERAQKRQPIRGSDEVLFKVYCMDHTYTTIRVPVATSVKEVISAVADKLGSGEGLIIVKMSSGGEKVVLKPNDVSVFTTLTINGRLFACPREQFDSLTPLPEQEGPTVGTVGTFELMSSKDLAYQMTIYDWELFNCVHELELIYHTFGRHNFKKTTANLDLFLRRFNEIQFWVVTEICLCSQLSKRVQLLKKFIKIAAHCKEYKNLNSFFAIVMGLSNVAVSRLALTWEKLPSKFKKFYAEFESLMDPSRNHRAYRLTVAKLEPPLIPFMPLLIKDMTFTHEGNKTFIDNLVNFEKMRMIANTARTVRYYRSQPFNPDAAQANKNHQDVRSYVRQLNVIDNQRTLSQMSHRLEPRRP
Cytochrome P450 3A4 (Homo sapiens), sequence (P08684 whole entry, looked up): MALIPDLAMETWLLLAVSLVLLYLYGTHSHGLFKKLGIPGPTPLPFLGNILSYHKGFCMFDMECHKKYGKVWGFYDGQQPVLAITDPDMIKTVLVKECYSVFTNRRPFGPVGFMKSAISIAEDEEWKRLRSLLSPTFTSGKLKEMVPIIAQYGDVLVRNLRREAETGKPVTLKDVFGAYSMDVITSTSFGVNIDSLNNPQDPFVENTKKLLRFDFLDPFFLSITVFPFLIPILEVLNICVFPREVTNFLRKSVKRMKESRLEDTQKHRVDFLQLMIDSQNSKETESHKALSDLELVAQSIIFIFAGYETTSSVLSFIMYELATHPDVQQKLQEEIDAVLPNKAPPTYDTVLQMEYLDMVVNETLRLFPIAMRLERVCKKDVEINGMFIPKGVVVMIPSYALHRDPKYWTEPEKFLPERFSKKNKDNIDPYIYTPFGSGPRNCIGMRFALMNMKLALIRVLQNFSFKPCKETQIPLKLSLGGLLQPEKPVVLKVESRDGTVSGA
3',5'-cyclic-AMP phosphodiesterase 4B (Homo sapiens), sequence (Q07343 whole entry, looked up): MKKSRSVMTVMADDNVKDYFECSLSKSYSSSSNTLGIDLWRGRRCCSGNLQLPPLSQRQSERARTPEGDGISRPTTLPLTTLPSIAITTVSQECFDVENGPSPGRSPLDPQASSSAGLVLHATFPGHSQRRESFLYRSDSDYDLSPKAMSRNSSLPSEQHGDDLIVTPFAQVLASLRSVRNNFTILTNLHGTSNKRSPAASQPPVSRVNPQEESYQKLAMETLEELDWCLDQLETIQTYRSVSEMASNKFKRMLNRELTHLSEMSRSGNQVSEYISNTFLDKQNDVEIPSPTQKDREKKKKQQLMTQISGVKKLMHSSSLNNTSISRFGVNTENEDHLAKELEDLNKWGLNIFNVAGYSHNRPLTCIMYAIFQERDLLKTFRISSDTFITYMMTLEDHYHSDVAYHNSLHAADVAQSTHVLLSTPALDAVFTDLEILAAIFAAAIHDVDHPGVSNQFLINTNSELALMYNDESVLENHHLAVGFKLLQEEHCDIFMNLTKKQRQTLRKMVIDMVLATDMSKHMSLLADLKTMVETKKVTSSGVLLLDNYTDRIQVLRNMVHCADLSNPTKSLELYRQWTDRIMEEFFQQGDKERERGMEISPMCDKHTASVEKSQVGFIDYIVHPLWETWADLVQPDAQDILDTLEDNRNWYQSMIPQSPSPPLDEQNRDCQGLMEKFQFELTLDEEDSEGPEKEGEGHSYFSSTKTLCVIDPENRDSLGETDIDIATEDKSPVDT

For `Nc1nc2n[nH]nc2c(=O)[nH]1`, the activity change, negative = inhibition was -1.23% [at 17.2 µM] (inactive) in [1] and -1.04% (inactive) in assay [7] (at 25.7 µM (top of the series)). Further, the Potency result in assay [2], in [6], in assay [8], in assay [9], in assay [10] and in assay [11] was “inactive” throughout. Also, the Potency entry in [12] is “inactive”. Also, the activity, negative = inhibition in assay [3] was -26.9% [at 17.2 µM] (inactive). The Potency in assay [4] and in [5] was > 20.6 µM (inactive) throughout. The max response in assay [7] (setting [17]) is 15.7%; in assay [7] (setting [18]), 11%.

In the case of `CC(=O)Oc1ccc2c(c1C(C)C)CCC1C(C)(C)CCC[C@@]21C` (some centres not stated), the Potency entry in assay [13], in assay [14], in assay [9], in assay [10], in assay [11] and in assay [12] was “inactive” in each case. For the same molecule, the outcome in assay [15] was inactive. Further, the activity change, negative = inhibition in assay [7] (at 57.5 µM (top of the series)) was 2.03% (inactive). The figures for the max response in assay [7] (setting [17]) and in assay [7] (setting [18]) were 13.7% and 20.3%, respectively.

`COc1ccc(-c2cc(=O)c3c(OC)c(OC)c(OC)c(OC)c3o2)cc1`: in assay [16], the Potency is 12.6 µM (active). Further, the Potency entry in assay [13], in assay [14], in [9] and in assay [10] was “inactive” throughout. The molecule was called inactive in assay [15]. Besides, the activity change, negative = inhibition in [7] (at 57.5 µM (top of the series)) is -5.75% (inactive). The max response is -19.4% in assay [7] (setting [17]) and -24.9% in assay [7] (setting [18]).

Consider `COc1c(-c2ccc(O)c(O)c2)oc2cc(O)cc(O)c2c1=O`, for which the Potency in assay [4] and in [5] was > 46 µM (inactive) each time. The Potency result in [6], in [16], in assay [10], in assay [11] and in assay [12] was “inactive” in each case. In [7] (at 57.5 µM (top of the series)), the activity change, negative = inhibition was 0.206% (inactive). The values for the max response in assay [7] (setting [17]) and in assay [7] (setting [18]) were -16.5% and -17.7%, respectively.

Take `COc1ccc2c(c1)OCc1c-2oc2cc(OC)ccc12`: the Potency result in assay [13], in assay [14], in [9], in assay [10], in assay [11] and in [12] was “inactive” in each case. Moreover, in [15], the molecule was classed as inactive. The activity change, negative = inhibition in assay [7] (at 57.5 µM (top of the series)) was 8.22% (inactive). In addition, the results for the max response in [7] (setting [17]) and in assay [7] (setting [18]) were -1.79% and 8.38%, respectively.

As to `COc1ccc2c(c1)[C@@]1(C)CCC[C@](C)(CO)C1CC2` (some centres not stated), the Potency in assay [16] was 10 µM (active); in assay [12] it was 39.3 µM (active). Further, the Potency entry in assay [13], in [10] and in [11] was “inactive” in each case. Besides, in assay [7] (at 57.5 µM (top of the series)), the activity change, negative = inhibition is 8.34% (inactive). Further, the max response in assay [7] (setting [17]) came out at 17.7%; in [7] (setting [18]), 28.8%.

`CCOC(=O)c1c(C)cc(OC)cc1O`: the Potency result in assay [13], in assay [14], in assay [8], in assay [9], in assay [10] and in assay [11] was “inactive” throughout. Besides, the result in assay [15] was inactive. In addition, in assay [7] (at 57.5 µM (top of the series)), the activity change, negative = inhibition is -10.6% (inactive). For the same molecule, the max response in [7] (setting [17]) is 3.28%; in assay [7] (setting [18]), -5.56%.

For `CC1=CC2C(CC1=O)C(C)=CCC2C(C)C` (configuration not stated), the Potency entry in [16], in assay [14], in assay [8], in assay [9], in assay [10] and in [11] was “inactive” throughout. Besides, the call in assay [15] was inactive. Besides, the activity change, negative = inhibition in assay [7] (at 57.5 µM (top of the series)) was 1.38% (inactive). The max response was found to be 3.62% in assay [7] (setting [17]) and 5.28% in assay [7] (setting [18]). The Potency in [12] was 39.3 µM (active).
